Test results taken from the supplement of paper PMC3334620.
Whole data set: some 33,000 sequences, median “E-score (-0.5 to 0.5)” near -0.016, cut for the highest 2% near 0.31. Shown is part of a subset that was picked to be rich in the highest values.

biological target: Cst6 (UniProt P40535); assay: PBM E-score (8-mer binding enrichment) (E-score (-0.5 to 0.5)); higher = stronger / more preferred TF binding; conditions: protein concentration: 200 nM; construct: GST-DNA-binding domain
Experimental: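 Universal 'all 10-mer' protein binding microarrays (Agilent AMADID 015681) probed with GST-tagged S. cerevisiae TFs (full-length or DBD) made by in vitro transcription/translation (PURExpress), about 100-200 nM. Bound TF was detected with fluorescent anti-GST. Each ungapped 8-mer (which stands for itself and its reverse complement) is scored by the PBM enrichment score (E-score), a modified Wilcoxon-Mann-Whitney statistic from -0.5 to +0.5, computed with the Universal PBM Analysis Suite. Scale: above 0.35 generally sequence-specific binding.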

Chain of UniProt P40535 (P40535 whole entry, the tested form may be a part): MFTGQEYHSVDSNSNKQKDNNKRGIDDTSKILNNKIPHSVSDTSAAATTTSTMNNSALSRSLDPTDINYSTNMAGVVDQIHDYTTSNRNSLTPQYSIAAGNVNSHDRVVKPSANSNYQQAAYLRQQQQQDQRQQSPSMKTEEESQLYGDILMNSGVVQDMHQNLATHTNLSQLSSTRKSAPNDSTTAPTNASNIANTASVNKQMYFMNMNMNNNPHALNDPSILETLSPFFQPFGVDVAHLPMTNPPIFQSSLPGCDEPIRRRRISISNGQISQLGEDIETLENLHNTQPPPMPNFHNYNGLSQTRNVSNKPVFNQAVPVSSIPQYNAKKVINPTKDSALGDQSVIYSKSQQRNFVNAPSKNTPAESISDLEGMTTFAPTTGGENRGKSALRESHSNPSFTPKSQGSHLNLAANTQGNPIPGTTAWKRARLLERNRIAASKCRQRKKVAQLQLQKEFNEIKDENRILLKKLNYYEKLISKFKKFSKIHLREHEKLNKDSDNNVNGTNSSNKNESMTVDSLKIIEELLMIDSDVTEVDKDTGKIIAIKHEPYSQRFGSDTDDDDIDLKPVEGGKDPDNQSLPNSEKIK

Row | Sequence | PBM E-score
1 | AAAAGTGA | 0.306
2 | CCTACGTC | 0.305
3 | CATCATGA | 0.363
4 | AGTAGGTA | -0.0379
5 | CCTCACTC | 0.0262
6 | GAACGTCA | 0.442
7 | CATTAGCG | -0.0563
8 | AATGTCAA | 0.102
9 | CTATGGCC | -0.271
10 | CATCACCG | 0.305
11 | AAAAAAAA | 0.317
12 | CTAACAGC | -0.00671
13 | GGAAATCA | 0.0954
14 | ATTGATAC | 0.154
15 | AGCCGGCT | -0.193
16 | CCAGCTCA | -0.146
17 | GCGTATTA | 0.0768
18 | CTTATGTC | 0.105
19 | CGACGGAA | -0.188
20 | ATCTGGGA | -0.197
21 | ACAACCAT | 0.325
22 | CAACACTG | 0.0167
23 | TAATATAA | 0.358

Row | Sequence | PBM E-score
24 | CAACCTTA | 0.0972
25 | AGTCGTAT | -0.0183
26 | TAGTCACA | 0.0725
27 | AATATAAT | 0.156
28 | TGCTACAA | 0.0326
29 | ACATCACC | 0.417
30 | AAAAATAA | 0.292
31 | GACGTCGA | 0.292
32 | CTGACGAC | 0.216
33 | ATCCGCAA | -0.0389
34 | GAATGTGC | 0.07
35 | ATTATATG | 0.306
36 | GTGATGAA | 0.154
37 | CTGTAAGA | 0.0332
38 | CCTCATGC | -0.15
39 | AATCATTA | 0.28
40 | ACGTATGA | 0.432
41 | GAGACACA | -0.0694
42 | CCGGATCG | -0.134
43 | CGCACGGA | 0.154
44 | GACTCGCC | -0.223
45 | CAACCACC | -0.251
46 | TACATTAA | 0.19

Row | Sequence | PBM E-score
47 | CATTACGC | 0.219
48 | ACAGGCGG | -0.104
49 | GCGAAAAA | 0.197
50 | AACGTCAC | 0.488
51 | GGGTGCCA | -0.137
52 | GTACATCA | 0.275
53 | ACGTAACT | 0.413
54 | AAGGCGTA | 0.0577
55 | GGCGTACC | -0.19
56 | GAGATGTA | 0.0936
57 | ACGTAATG | 0.476
58 | AGGTATGC | 0.111
59 | CTCTCGCC | -0.249
60 | AAAGCGGC | 0.151
61 | CCCCTACG | -0.298
62 | GGCACGCA | -0.0289
63 | CTACTTAC | 0.127
64 | GGGAAGAA | -0.0773
65 | TTAGGCAA | -0.00879
66 | AGATGATA | 0.211
67 | GCACCAGC | -0.176
68 | CCGTAAAG | 0.00566
69 | ACCAGCAT | -0.104

Row | Sequence | PBM E-score
70 | GCATGTCA | 0.287
71 | CCGGCGCG | -0.0219
72 | AGATGACA | 0.283
73 | AGGGCACT | -0.0161
74 | GTCATCAA | 0.385
75 | AAAATTAA | 0.115
76 | ATACATAT | 0.337
77 | CCGTCACC | 0.411
78 | AAATGTCA | 0.216
79 | GAACGTCC | 0.0008
80 | CAGACCTA | -0.00947
81 | ATATCATC | 0.337
82 | ACATAATA | 0.345
83 | CTATCGGA | -0.0998
84 | AGGAGCTG | -0.256
85 | CTGCCGCA | 0.0518
86 | AAGAACAC | 0.167
87 | TATGTCAA | 0.378
88 | GCAGCAGC | -0.133
89 | GAAAGGTC | -0.196
90 | AGATCATG | 0.137
91 | ACAGTGAA | 0.146
92 | CTGAGAGC | -0.0922

Row | Sequence | PBM E-score
93 | TCCCCACA | -0.103
94 | CCGTAAGA | -0.0536
95 | AACAGAAA | 0.213
96 | CGACGACA | -0.054
97 | GACTTAAC | -0.167
98 | GATTTCAA | -0.0222
99 | GTCACCGA | 0.426
100 | GGGCTCAA | -0.174
101 | CACGCTAC | -0.134
102 | GCCAACCA | -0.0975
103 | ACGCGTCC | -0.129
104 | ATTCCATC | 0.199
105 | AGATTGAG | 0.228
106 | TGATGCAA | 0.418
107 | ATGTGGGG | -0.237
108 | AATGATTC | 0.225
109 | CCGATGAC | 0.336
110 | CTACGTAG | 0.137
111 | GATATTAA | 0.201
